LMP1 NFkB inh: reduces LMP1-driven NF-kappaB luciferase signal; 350,000 compounds, 0.69% hits; inhibition, % at 12.5 µM; LMP1-induced NF-kappaB luciferase reporter cells, luminescence; in the data active means inhibition above about 41%; inconclusive means no clear call, values can overlap the other calls;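 further: 0% = neutral control wells and 100% = reference inhibitor control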
CF NFkB block: blocks PAF-induced NF-kB reporter in cystic fibrosis cells. KKLEB NF-kB-GFP reporter, GFP fluorescence overnight. inhibition, % at 5 µM. 360,000 compounds, 0.86% hits. AID 588850;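 active means at least 50% inhibition at 5 µM, scaled per plate between neutral and stimulator controls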;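 further: PAF is a Pseudomonas aeruginosa culture filtrate used as stimulus; plate controls were PAF-stimulated DMSO wells for no effect and unstimulated DMSO wells for full effect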
Peg3 prom inh: Peg3 promoter activity inhibition; 360,000 compounds, 1.7% hits; inhibition, % at 20 µM; HeLa PEG-Prom luciferase reporter, luminescence, overnight;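 active means inhibition of at least 50% at 20 µM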
KKLEB tox: CF airway cell cytotoxicity counter-screen; 360,000 compounds, 0.36% hits; KKLEB CF airway cells viability, ATPlite luminescence, overnight; active compounds read low; cells stimulated with P. aeruginosa culture filtrate; activity change (cytotoxicity), % at 5 µM;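 active means corrected activity change at or below -50% at 5 µM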
HIF-2a block: inhibitors of HIF-2a; inhibition, % at 18.8 µM; 360,000 compounds, 0.72% hits; 786-0 RCC cells HIF-2a reporter, luciferase luminescence, overnight;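 active means inhibition of the luminescence signal of 40% or more relative to plate controls, in a single-dose primary screen at 18.75 µM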
TRPM1 prom inh: reduces MITF-dependent TRPM1 promoter luciferase signal; SK-MEL-5 TRPM1 promoter luciferase, 24 h; inhibition, % at 12.5 µM; 330,000 compounds, 0.83% hits; AID 488899;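 active means mean inhibition across replicates of 60% or more, whatever share of single replicates reaches that level; inconclusive means some that reach 60%, reason not given; inactive means mean inhibition across replicates below 60%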
* hit, by the source's call; ? = inconclusive; . = not tested or not shown; ! = not active in a repeat. A selection: hits, their analogues and other compounds. The true share with any hit is near 3%.

SMILES	LMP1 NFkB inh	CF NFkB block	Peg3 prom inh	KKLEB tox	HIF-2a block	TRPM1 prom inh
Cc1nc2c(C)c(C)c(C)c(C)c2nc1C	.	7	6	-16	21	.
O=C(O)CSc1cc(NS(=O)(=O)c2ccc(Br)cc2)c2ccccc2c1O	2	91*	45	-31	5	48
Cc1ccc([C@@H]2C[C@H]3[C@@H](CN2S(=O)(=O)c2ccc(C)cc2)C(=O)C[C@@H](c2ccc(Cl)cc2)N3S(=O)(=O)c2ccccc2C)cc1	1	17	9	18	10	.
Cc1ccc2[nH]c3c(N4CCN(Cc5ccccc5)CC4)ncnc3c2c1	58*	-20	42	-13	2	30
Oc1ccc(N=Nc2n[nH]c(-c3ccc(Cl)cc3)n2)cc1	-19	-21	78*	21	-135	-1
FC(F)(F)c1cc(CCN2CCNC[C@@H]2Cc2ccccc2)cc(C(F)(F)F)c1	1	25	102*	-11	-2	81*
Cc1ccc(S(=O)(=O)CCC(=O)c2cccc([N+](=O)[O-])c2)cc1	-4	0	110*	5	37	19
O=C(CCCN1C(=O)/C(=C/c2cccs2)SC1=S)NNC(=O)c1ccc(F)cc1	5	-4	22	11	46*	5
O=C(CSc1ncnc2c1oc1ccccc12)Nc1nc2ccccc2s1	10	46	56*	-34	21	15
Oc1c(CN2CCCCC2)ccc2cccnc12	18	13	23	-2	-4	77*
O=c1cc(-c2ccncc2)oc2c1ccc1ccccc12	-22	-13	80*	-12	-13	-1
COc1ccc(-n2c(C)cc(C(=O)CCl)c2C)cc1	22	0	101*	-17	40*	95*
COc1ccc(-c2nnc(NC(=O)c3ccc(S(=O)(=O)N4CCCc5ccccc54)cc3)o2)cc1	49*	5	53*	-3	19	30
CN(C)CCNc1ccc(CO)c2sc3ccc(O)cc3c(=O)c12	49*	-189	100*	8	50*	85*
Cc1ccc(NC(=O)c2cc(-c3ccccc3)nn2-c2ccccc2)cc1	-4	-2	-157	18	10	-1
COc1ccc(OCC(=O)Nc2ccc3c(c2)nc(CCN2CCN(c4ccccn4)CC2)n3C)cc1	-21	-27	6	25	-5	.
O=[N+]([O-])c1ccc(/C=N/Nc2ccnc3cc(Cl)ccc23)o1	-16	-30	93*	2	-166	?
CC1(C(=O)NCc2ccccc2)CN(S(C)(=O)=O)CC(=O)N1Cc1cccs1 (stereo not drawn)	.	.	.	.	-3	.
Oc1ccc(C[C@H]2CNC(=S)N2C[C@H]2CCCN2C[C@H](Cc2ccccc2)N2C[C@H](Cc3ccc(O)cc3)N(CCc3ccccc3)C2=S)cc1	.	42	76*	-6	-49	.
CCOC(=O)c1cc2c(=Cc3ccc(N(C)C)cc3)c3ccccc3n2[n+]1C	10	-21	47	-8	-52	86*
COc1ccc(/C=N/n2c(C)nc3ccccc3c2=O)cc1	0	-10	-110	16	-94	-32
Oc1c(C(Nc2nc3ccccc3s2)c2ccco2)ccc2cccnc12 (stereo not drawn)	61*	-41	-67	-20	-231	33
Cc1[nH]c2ccccc2c1CN1CCC(Cc2ccccc2)CC1	-21	25	78*	-19	1	19
COc1cc2c(cc1NC(=O)C(F)(F)F)-c1ccc(NC(=O)C(F)(F)F)cc1C2	-2	16	-24	-12	0	-37
COc1ccc(CCNC(=O)c2nnn(-c3ccc4c(c3)OCCO4)c2N)cc1OC	50*	9	-132	-3	51*	41
SMILES	LMP1 NFkB inh	CF NFkB block	Peg3 prom inh	KKLEB tox	HIF-2a block	TRPM1 prom inh
CC(C)(C)c1ccc(-n2nc(C#N)c(Cl)cc2=O)cc1	4	91*	104*	-101*	92*	98*
COc1ccc(C[C@H]2CN3C(=NC[C@H]3Cc3ccccc3)N2CCNC(=O)CCC2CCCCC2)cc1	-8	22	90*	-16	-6	35
CCCCCCCCCCCCCCCCn1cc[n+](C)c1	5	84*	108*	-94*	82*	70*
CC(=O)c1ccc(-c2ccc(C(=O)NCC(c3ccc(F)cc3)N3CCOCC3)o2)cc1 (stereo not drawn)	-9	-13	-38	0	-35	-11
COc1cc(C=NNc2ccccc2)ccc1OC(=O)c1ccccc1	-22	-65	-167	-8	-2	.
COc1ccccc1NC(=O)C1=C(C)Nc2nnnn2C1c1ccccc1OC (stereo not drawn)	-8	-26	-8	8	10	7
O=C(/C=C/c1ccc(F)cc1)NC(=S)N1CCCCC1c1cccnc1 (stereo not drawn)	5	-2	1	2	0	3
CCCCC1(CO)C(=O)N(c2ccccc2)N(c2ccccc2)C1=O	-5	8	9	2	24	-5
CCn1c(SCC(=O)Nc2oc(C)c3c(C)n[nH]c(=O)c23)nnc1-c1ccco1	-33	3	8	-10	-4	.
COc1cccc(-c2ccc(CN3C(C(C)C)C(=O)N(Cc4cn(CCC5OCCO5)nn4)CCS3(=O)=O)cc2)c1OC (stereo not drawn)	.	-31	-25	-13	-71	.
O=C(Nc1ccccc1)Nc1ccc(Br)cc1F	-37	-5	-347	27	-304	-58
CCN1/C(=C/c2ccc3cc(C)ccc3[n+]2CC)Sc2ccccc21	-6	-312	104*	-3	75*	101*
COC(=O)c1ccc2nc(-c3cccc(Br)c3)c(Cc3ccsc3)n2c1	.	12	-97	-13	-39	.
COC(=O)[C@]12CCCCC=C1N(CCc1ccc(OC)c(OC)c1)C(=O)[C@H](CC(=O)N1CCC(c3ccccc3)CC1)C2	.	.	.	.	-18	.
Cn1nnnc1Sc1c(Cl)cccc1[N+](=O)[O-]	-4	18	-2	9	17	30
Oc1ccc(N=Nc2ccccc2)cc1	9	15	-354	-6	-313	-121
Cc1ccccc1Oc1ccc2c(c1)[C@@H]1C[C@H](N(C)C(=S)Nc3ccc(F)cc3)[C@H]([C@H](C)O)C(=O)N1CC2	16	-6	40	-3	-11	.
C[C@]12C=CC(=O)C=C1CC[C@H]1[C@@H]3C[C@@H](O)[C@](O)(C(=O)CO)[C@@]3(C)C[C@H](O)[C@@]12F	17	77*	-9	-16	23	-12
Cc1ccccc1NC(=O)CN1CCN(C(=O)c2ccco2)CC1	-2	-14	53*	-2	-3	0
CCN1C(=O)[C@@H]2[C@@H](c3ccc(-c4ccc(Cl)c(Cl)c4)cc3)N3CCC[C@@]3(C(=O)OC)[C@@H]2C1=O	75*	23	27	-7	12	20
CN(C)CCN(C(=O)c1ccc(S(=O)(=O)N(C)c2ccccc2)cc1)c1nc2cc3c(cc2s1)OCO3	6	18	-24	3	-54	0
CC(C)c1ccc(OCc2ccc(C(=O)O)o2)cc1	8	13	51*	-7	49*	25
CC(C)[C@@H]1CC[C@@H](C)C[C@H]1O	.	-7	6	-5	2	.
